Experimental data reported in a collection of fitness landscapes (doi:10.1016/j.celrep.2020.107928).
Over roughly 81,000 sequences, “one-hybrid fitness for binding parS DNA” has its median near -0.17; the highest 2% begin near 0.51. The sample holds the highest values, similar sequences and a random draw of the others, so the mix is not that of the screen.

B1: Caulobacter ParB omega fusion; a variant is named by its letters at X, in order, B8GW30 (parent)
chain: MESVVVGEPGMSEGRRGLGRGLSALLGEVDAAPAQAPGEQLGGSREAPIEILQRNPDQPRRTFREEDLEDLSNSIREKGVLQPILVRPSPDTAGEYQIVAGERAWRAAQRAGLKTVPIMVRELDDLAVLEIGIIENVQRADLNVLEEALSYKVLMEKFERTQENIAQTIGKSXSHVANXMRLLXLPDEVQSYLVSGELTAXHARAIAAAADPVALAKQIIEGGLSVRETEALARKAPNLSAGKSKGGRPPRVKDTDTQALESDLSSVLGLDVSIDHRGSTGTLTITYATLEQLDDLCNRLTRGI

Variants of: B1
Test: one-hybrid fitness for binding parS DNA (scaled: cognate 1, non-cognate 0); higher = stronger binding
Settings: with parS DNA site
Outline: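 In E. coli USO, a HIS3 reporter with its site placed 19 bp from the promoter was used to select Caulobacter ParB variants randomised at four specificity codons. Growth lasted 48 hours at 37°C on histidine-free M9 containing 0.1 mM IPTG and 5 mM 3-AT. Fitness was taken as the log change in variant-to-wild-type read ratio from Illumina sequencing of pre- and post-selection plasmids, rescaled between the non-cognate and cognate sites.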

one-hybrid fitness for binding parS DNA, 0.955:
RLMT
RTGC

one-hybrid fitness for binding parS DNA, 0.496:
RSNY

one-hybrid fitness for binding parS DNA, 0.987:
RAQC

one-hybrid fitness for binding parS DNA, 0.386:
RKMY

one-hybrid fitness for binding parS DNA, 0.352:
RSDY

one-hybrid fitness for binding parS DNA, 0.41:
RAMN

one-hybrid fitness for binding parS DNA, 0.935:
RTMT

one-hybrid fitness for binding parS DNA, 0.695:
RCRY

one-hybrid fitness for binding parS DNA, 0.277:
RTHF

one-hybrid fitness for binding parS DNA, 0.49:
RTYY

one-hybrid fitness for binding parS DNA, 0.813:
RSMT

one-hybrid fitness for binding parS DNA, 0.921:
RARC
RCMT

one-hybrid fitness for binding parS DNA, 0.826:
RTRC

one-hybrid fitness for binding parS DNA, 0.878:
RIMT
RAMT

one-hybrid fitness for binding parS DNA, 0.99:
RAYC

one-hybrid fitness for binding parS DNA, 0.927:
RAWC

one-hybrid fitness for binding parS DNA, 0.914:
RTNC

one-hybrid fitness for binding parS DNA, 0.264:
RAYF

one-hybrid fitness for binding parS DNA, 0.443:
RFDY

one-hybrid fitness for binding parS DNA, 0.985:
RTWC

one-hybrid fitness for binding parS DNA, 0.974:
RTQC

one-hybrid fitness for binding parS DNA, 0.824:
RKMT

one-hybrid fitness for binding parS DNA, 0.6:
RRMT

one-hybrid fitness for binding parS DNA, 0.472:
RCYY
RAHY

one-hybrid fitness for binding parS DNA, 0.207:
RTWR

one-hybrid fitness for binding parS DNA, 0.34:
RALM

one-hybrid fitness for binding parS DNA, 0.442:
RTQN

one-hybrid fitness for binding parS DNA, 0.381:
RTWM

one-hybrid fitness for binding parS DNA, 0.887:
RTDC

one-hybrid fitness for binding parS DNA, 0.483:
RMYY

one-hybrid fitness for binding parS DNA, 0.983:
RAHC

one-hybrid fitness for binding parS DNA, 0.475:
RIYY

one-hybrid fitness for binding parS DNA, 0.437:
RTDY

one-hybrid fitness for binding parS DNA, 0.593:
RTGY

one-hybrid fitness for binding parS DNA, ≤ 0.2:
AECV
GPSG
TNDG
LTTC
SCLR
VNDE
FAPS
LNVW
RNEL
RPGY
RRGE
LRQS
LLPK
ALSN
RPRY
EDER
KRAT
DYVS
MMHG
SFLE
PRQV
DVRM
RACR
RACK
RAWQ
RAHQ
RARR
RARK
CWYT
HLQT
YDQM
VCTK
QSGL
IVAE
SVEV
VAFA
TVDW
EQMM
RASD
RALR
RAQP
RASP
RAYK
WCQR
CHEL
DWAG
PWPN
IYAV
YPAT
WGPT
KAKV
PNIE
TVLI
CNIV
KLAN
DLHL
LCNK
PFMG
SAPW
DGTW
RDMT
RKMF
RRMQ
RRMF
AQDS
QQQY
PPNS
GHCG
VYPW
TWKG
RPMT
DFMT
RIMK
RLMQ
REMT
RLMK
FHRK
ACEY
KYCS
TTLF
SFCW
HHQT
SRMA
QDSQ
KLPC
IKAG
HGIV
RHMR
RMMK
RAMP
RHML
MMTS
SEPR
ENLY
PAVK
IFRK
PDML
THSD
RTCD
RTDK
RTDQ
RTQP
QNHE
TINS
DDHK
RPGE
IIHE
QARI
RTNP
RTGQ
RTHR
NTRC
RTGK
RTRR
TEQT
PSDC
TTIK
QTTK
EMYT
YMPG
QGVI
THDM
QTRR
WHQG

one-hybrid fitness for binding parS DNA, 0.457:
RSYY
RGMT

one-hybrid fitness for binding parS DNA, 0.754:
RFMT

one-hybrid fitness for binding parS DNA, 0.247:
RIMF
RMMF

one-hybrid fitness for binding parS DNA, 0.301:
RTNM

one-hybrid fitness for binding parS DNA, 0.874:
RMMT

one-hybrid fitness for binding parS DNA, 0.245:
RAWF
RTMF
RFMF

one-hybrid fitness for binding parS DNA, 0.973:
RASC

one-hybrid fitness for binding parS DNA, 0.659:
RTNY

one-hybrid fitness for binding parS DNA, 0.383:
RFYY

one-hybrid fitness for binding parS DNA, 0.451:
RLDY
RTCN

one-hybrid fitness for binding parS DNA, 0.962:
RACC

one-hybrid fitness for binding parS DNA, 0.497:
RLYY

one-hybrid fitness for binding parS DNA, 0.617:
RIRY

one-hybrid fitness for binding parS DNA, 0.828:
RTRY

one-hybrid fitness for binding parS DNA, 0.495:
RTLY

one-hybrid fitness for binding parS DNA, 0.484:
RIAY

one-hybrid fitness for binding parS DNA, 0.645:
RLRY

one-hybrid fitness for binding parS DNA, 0.482:
RSGY

one-hybrid fitness for binding parS DNA, 0.467:
RMIY

one-hybrid fitness for binding parS DNA, 0.968:
RALC

one-hybrid fitness for binding parS DNA, 0.978:
RTHC

one-hybrid fitness for binding parS DNA, 0.777:
RMRY

one-hybrid fitness for binding parS DNA, 0.959:
RTCC

one-hybrid fitness for binding parS DNA, 0.533:
RFRY

one-hybrid fitness for binding parS DNA, 0.55:
RSRY

one-hybrid fitness for binding parS DNA, 0.211:
RAQH

one-hybrid fitness for binding parS DNA, 0.208:
RTMQ

one-hybrid fitness for binding parS DNA, 0.87:
RHMT
